Experimental findings from PubChem BioAssay (EPA / NIEHS) are described below.

Several values for one entry are separate records, joined by “and”; a condition that tells them apart may be missing. Equal values may be shown once. Records with an inconclusive call do not appear. More than one record can exist for a structure, and the calls need not agree. Activity calls are given as the source filed them. How the source made its calls: active means hit-call score of the fitted dose curve at least 0.9, where 1 is the maximum; inconclusive means response in the unintended direction; inactive means score below 0.9.

In the assay the target is human Peripheral-type Benzodiazepine Receptor (PBR), TSPO (gene 706) (UniProt P30536). Put plainly: NVS_MP_hPBR: NovaScreen (NVS) Membrane Protein Assay for human Peripheral-type Benzodiazepine Receptor (PBR) (AID 2283331). On the procedure: NVS_MP_hPBR is a biochemical, single-readout assay that uses extracted gene-proteins from Human colonic cell membranes in a tissue-based cell-free assay. Measurements were taken 1 hour after chemical dosing in a 48-well plate.NVS_MP_hPBR is one of one assay component(s) measured or calculated from the NVS_MP_hPBR assay. It is designed to make measurements of radioligand binding, a form of binding reporter, as detected with scintillation counting signals by Filter-based radiodetection technology.Data from the assay component NVS_MP_hPBR was analyzed into 1 assay endpoint. This assay endpoint, NVS_MP_hPBR, was analyzed in the positive analysis fitting direction relative to DMSO as the negative control and baseline of activity. Using a type of binding reporter, loss-of-signal activity can be used to understand changes in the binding as they relate to the gene TSPO. Furthermore, this assay endpoint can be referred to as a primary readout, because the performed assay has only produced 1 assay endpoint. To generalize the intended target to other relatable targets, this assay endpoint is annotated to the transporter intended target family, where the subfamily is cholesterol transporter.
Sequence of human Peripheral-type Benzodiazepine Receptor (PBR), TSPO (gene 706) (P30536 whole entry, looked up): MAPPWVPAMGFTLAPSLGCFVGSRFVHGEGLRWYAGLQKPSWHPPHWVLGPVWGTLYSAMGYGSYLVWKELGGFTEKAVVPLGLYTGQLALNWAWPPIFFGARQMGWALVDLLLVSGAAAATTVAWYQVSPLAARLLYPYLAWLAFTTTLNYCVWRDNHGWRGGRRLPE
Binding assays used specific radioligands (tritiated, iodinated) with non-radioactive competitive displacement ligands in agonist or antagonist protocols (as indicated) and various reference compounds and inhibitors to titrate specific binding to receptors and transporters. Most enzyme assays (CYPs, kinases, phosphatases, proteases, HDACs) used recombinant protein and specific substrates (fluorescence mostly, some colorimetric and radioactive) and inhibitors, followed by a biochemical separation of substrate and product. All assays for the biochemical HTS were initially run in duplicate at a single concentration (10 uM for CYP450 assays and 25 uM for all others). […] Each assay was run with positive and negative controls, and concurrent controls on every plate. The follow-up (secondary) screen tested active chemical-pairs in concentration series, as well as a few additional assays not tested in the primary screen, some selected negative inactives, and several cases re-run in the concentration series for confirmatory purposes.
Usually AC50 stands for the concentration at which the activity in the assay is half-maximal. Consider `CC1(C)[C@H](C(=O)O[C@H](C#N)c2cccc(Oc3ccccc3)c2)[C@@H]1C=C(Br)Br`, for which the result was inactive and the AC50 was 10.1 µM (active).
For `CCCCCCCCCCCCCCCC[N+](C)(C)C`, the AC50 was 12.3 µM (active).
On the same count and under the same terms, then `Oc1ccc(Cl)cc1`, with 12.3 µM (active).
In the case of `CCc1cc(C)cc(CC)c1-c1c(OC(=O)C(C)(C)C)n2n(c1=O)CCOCC2`, the call was inactive.
Same read-out and setting: then `CCOP(=O)(OCC)Oc1ccc([N+](=O)[O-])cc1`, with “inactive”.
On to `Cc1ccc(OP(=O)(Oc2ccc(C)cc2)Oc2ccc(C)cc2)cc1` (tested in a mixture with another compound), for which the AC50 is 1.12 µM (active) and 1.76 µM (active).
For `CC(C)(C)C(O)C(Oc1ccc(-c2ccccc2)cc1)n1cncn1` (stereo not given), the call was inactive.
In the case of `CCc1cccc(C)c1N(C(=O)CCl)[C@@H](C)COC`, the AC50 was 2.89 µM (active).
Same read-out and setting: then `CC(C)CCCCCCCOP(=O)(Oc1ccccc1)Oc1ccccc1`, with 6.03 µM (active); and `COC(C)(C)CCC[C@H](C)C/C=C/C(C)=C/C(=O)OC(C)C`, with 25 µM (active).
Turning to `CC(C)COP(=O)(OCC(C)C)OCC(C)C`, the AC50 was 25 µM (active).
For `COC(=O)COc1ccc(Cl)cc1Cl`, the AC50 was 14.9 µM (active).
Still for that read-out and setting: the value for `O=S(=O)(c1ccccc1)c1ccccc1` was 10.1 µM (active).
As to `O=C1C(Cl)=C(Cl)C(=O)C(Cl)=C1Cl`, the AC50 was 34.4 µM (active).
